# Experimental data published in the supplement of paper PMC12024529.
# Tested on: HEK293 WT BDD-FVIII-Gluc
# Assay: secreted FVIII-Gluc luciferase Z-score vs DMSO control; higher = more FVIII-Gluc secretion
# Conditions: 5 µM
# Protocol: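 Natural plant-compound library (480 compounds, ST catalogue IDs) screened on HEK293 cells stably expressing WT BDD-FVIII-Gaussia luciferase fusion at 5 µM. Secreted Gluc activity in the medium is given as a Z-score relative to DMSO controls.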
row,SMILES,secreted FVIII-Gluc luciferase Z-score
1,CO[C@H]1/C=C/O[C@@]2(C)Oc3c(C)c(O)c4c(O)c(cc(O)c4c3C2=O)NC(=O)/C(C)=C\C=C\[C@H](C)[C@H](O)[C@@H](C)[C@@H](O)[C@@H](C)[C@H](OC(C)=O)[C@@H]1C,-0.224
2,O=c1cc(-c2ccccc2)oc2c1ccc1ccccc12,0.373
3,CCCCC/C=C\C/C=C\C/C=C\C/C=C\CCCC(=O)O,0.604
4,CC(=O)c1c(O)c(C)c(O)c2c1OC1=CC(=O)C(C(C)=O)C(=O)[C@@]12C (stereo not given in full),-5.07
5,COc1ccc2c(c1OC)C(Cc1ccccc1)N1CCc3cc4c(cc3C1=C2)OCO4 (stereo not given),0.115
6,NC(=O)C1CCCN1C(=O)C(Cc1cnc[nH]1)NC(=O)C1CCC(=O)N1 (stereo not given),0.443
7,COc1cc2c(cc1OC)C(=O)N(C)CC2,0.547
8,O=c1cc(-c2ccc(O)cc2O)oc2ccccc12,0.498
9,Nc1ncnc2c1ncn2[C@H]1C[C@H](O)[C@@H](COP(=O)(O)O)O1,0.376
10,CO[C@@H]1[C@@H](OC2OC(C)C(OC3CC(C)(O)C(O)C(C)O3)C(N(C)C)C2O)[C@@H](CC=O)C[C@@H](C)[C@@H](OC2CCC(N(C)C)C(C)O2)/C=C/C=C/C[C@@H](C)OC(=O)C[C@H]1O (stereo not given in full),0.36
11,COC(=O)[C@@H]1[C@H]2C[C@H]3c4[nH]c5ccccc5c4CCN3C[C@@H]2CC[C@@H]1O,0.00333
12,C[C@H](CCC(=O)O)[C@H]1CC[C@H]2[C@@H]3[C@H](O)C[C@@H]4C[C@H](O)CC[C@]4(C)[C@H]3CC[C@]12C,0.787
13,C=C1CCC2OC2(C)CCC2C1CC2(C)C (stereo not given),0.146
14,COc1ccc(CCN(C)CCCC(C#N)(c2ccc(OC)c(OC)c2)C(C)C)cc1OC (stereo not given),0.188
15,O=C(/C=C/c1ccc(O)c(O)c1)O[C@@H]1CC(O)(C(=O)O)CC(O)C1O (stereo not given in full),0.588
16,C/C(=C\CNc1ncnc2c1ncn2C1OC(CO)C(O)C1O)CO (stereo not given),-0.332
17,OC1CCC2Cc3ccccc3N=C12 (stereo not given),-0.361
18,CC[C@]12CCCN3CCc4c(n(c5ccccc45)C(=O)C1)C32 (stereo not given in full),0.363
19,C=C[C@@](C)(O)CC[C@@H]1[C@@]2(C)CCCC(C)(C)[C@@H]2CC[C@@]1(C)O,0.556
20,CO[C@H]1/C=C/O[C@@]2(C)Oc3c(C)c(O)c4c(O)c(c(/C=N/N5CCN(C)CC5)c(O)c4c3C2=O)NC(=O)/C(C)=C\C=C\[C@H](C)[C@H](O)[C@@H](C)[C@@H](O)[C@@H](C)[C@H](OC(C)=O)[C@@H]1C,-0.504

row,SMILES,secreted FVIII-Gluc luciferase Z-score
1,CC(C)=CCC/C(C)=C/CC/C(C)=C/CO,0.255
2,O=C(CCc1ccc(O)cc1)c1c(O)cc(O)cc1O,-0.769
3,Cc1ccc(CC(Cc2nc3ccccc3[nH]2)c2nc3ccccc3[nH]2)cc1 (stereo not given),0.284
4,C=CCc1ccc(O)c(OC)c1,-0.898
5,C=CC1CN2CCC1CC2C(O)c1ccnc2ccc(OC)cc12 (stereo not given),-0.00699
6,CCC(C)(C)C(=O)O[C@H]1C[C@@H](C)C=C2C=C[C@H](C)[C@H](CC[C@@H]3C[C@@H](O)CC(=O)O3)[C@H]21,-0.297
7,COc1cc([C@@H]2Oc3cc(C4Oc5cc(O)cc(O)c5C(=O)[C@H]4O)ccc3O[C@H]2CO)ccc1O (stereo not given in full),0.0424
8,Cc1c(-c2c(C)c(=O)c3c(C(C)C)c(=O)c(=O)c(C=O)c-3c2=O)c(O)c2c(C=O)c(O)c(O)c(C(C)C)c2c1O,-0.893
9,O=c1cc(-c2cccc(O)c2)oc2cc(O)ccc12,-0.00771
10,O=C1C[C@H](c2ccccc2)Oc2cc(O)cc(O)c21,0.533
11,O=c1cc(-c2ccc(O)c(O)c2)oc2cc(O)cc(O)c12,-1.34
12,Cc1ccc2oc(-c3ccccc3)cc(=O)c2c1,0.845
13,CC(=O)Oc1ccc(/C=C/C(=O)CC2OC(Oc3cc(OC(C)=O)c4c(c3)O[C@@H](c3ccc(OC(C)=O)cc3)CC4=O)C(OC(C)=O)C(OC(C)=O)C2OC(C)=O)cc1 (stereo not given in full),0.201
14,COc1ccc2c3c1O[C@H]1C[C@@H](O)C=CC31CCN(C)C2 (stereo not given in full),0.116
15,COc1c(-c2ccc(O)c(O)c2)oc2cc(O)cc(O)c2c1=O,-0.415
16,O=c1cc(-c2ccccc2)oc2cccc(O)c12,-0.455
17,COc1ccc(-c2cc(=O)c3ccc(O)cc3o2)cc1,1.22
18,CC/C=C\C/C=C\C/C=C\CCCCCCCC(=O)O,0.636
19,C[C@H]1c2ccoc2CC2[C@H]1CCC1[C@@](C)(CC(=O)O)CCC[C@]21C (stereo not given in full),0.392
20,O=C(O)C1OC(O)C(O)C(O)C1O (stereo not given),0.395
